Test results taken from PubChem BioAssay (NCI).
Values joined by “and” are separate entries in the source; they are usually repeats but may differ in a detail not shown here. Equal entries are not always repeated. About 79,000 compounds went through this panel and 15% of them were active in at least one assay; those are over-represented in the sample as a whole. Values without a mark were called inactive. Active and inactive are the calls of the source. Rule as the data show it: active = growth inhibition above about 70%; inactive = the rest.

Legend:
[1] = NCI Yeast Anticancer Drug Screen. Data for the rad50 strain (AID 155);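 also: 0% = growth of vehicle-only cultures of the same strain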; details: S. cerevisiae rad50 strain growth inhibition; at 50.0 µM; active compounds read high
Outline: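 Vehicle-treated cultures provide the reference for the growth inhibition reported for compound-exposed, repair-deficient yeast.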

[2] = NCI Yeast Anticancer Drug Screen. Data for the mec2-1 strain (AID 157); details: S. cerevisiae mec2-1 strain, at 50.0 µM, active compounds read high
Outline: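 Yeast mec2-1 mutant treated with compound. Readout: growth inhibition vs vehicle controls.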

[3] = NCI Yeast Anticancer Drug Screen. Data for the sgs1 mgt1 strain (AID 161);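 also: 0% = growth of cultures given vehicle only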; details: S. cerevisiae sgs1 mgt1 strain, at 50.0 µM, active compounds read high
Outline: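 Test agents were incubated with a DNA-repair-mutant yeast strain. Growth was then read and compared against vehicle-treated controls.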

[4] = NCI Yeast Anticancer Drug Screen. Data for the cln2 rad14 strain (AID 165);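 also: 0% = growth equal to vehicle treated cultures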; details: S. cerevisiae cln2 rad14 strain, at 50.0 µM, active compounds read high
Outline: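 cln2 rad14 yeast strain; compound exposure; growth inhibition read vs vehicle controls.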

[5] = NCI Yeast Anticancer Drug Screen. Data for the bub3 strain (AID 167); details: S. cerevisiae bub3 mutant strain, at 50.0 µM, active compounds read high
Outline: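 Mutant yeast screening strain plus compound; vehicle-treated cultures serve as the 0% inhibition reference.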

[6] = NCI Yeast Anticancer Drug Screen. Data for the mlh1 rad18 strain (AID 175); details: S. cerevisiae mlh1 rad18 strain growth inhibition; at 50.0 µM; active compounds read high
Outline: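 Yeast w/ defined DNA-repair lesions; compound exposure; growth vs vehicle controls → % inhibition.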

Structure (SMILES) | growth inhibition [1] | growth inhibition [2] | growth inhibition [3] | growth inhibition [4] | growth inhibition [5] | growth inhibition [6]
O=C(Cc1ccccc1)OCCBr | -8.95% | 4.65% | 0.95% | 15.1% | -16.2% | -2.05%
ClC1=C(Cl)C2(Cl)C3C(C4(Cl)C(Cl)=C(Cl)C3(Cl)C4(Cl)Cl)C2(Cl)C1(Cl)Cl (stereo not drawn) | -1.7% | -6.05% | 9% | -71% | -2.4% | -11.8%
O=C1NC(=S)NC(=O)C1=CC1CC1 | 22.6% | 13.8% | 17.4% | 19.6% | 9.2% | 29.6%
CN1CN(c2ccccc2)C2(CCN(CC(C)(c3ccc(F)cc3)C3OCCCO3)CC2)C1=O (stereo not drawn) | -22.9% | -18.9% | -21.9% | -5.3% | -27.1% | 8.95%
Nc1ccc(/C=C/C(=O)Nc2ccc(S(=O)(=O)F)cc2)cc1 | 22.4% | 96.2% (active) | 21.1% | 40.1% | 99% (active) | 95.5% (active)
O=P1(C(Cl)Cl)OCCCO1 | -9.35% | 10.7% | -2.65% | -10.2% | -0.15% | -0.15%
O=C1NC(=O)C(=C2C(=O)COC2=O)C(=O)N1 | -4.4% | -16.6% | -13.8% | -1.7% | -2.8% | -19.5%
COc1cccc(C2(C#N)CCN(C)CC2)c1 | 28.1% | 23.1% | 22.7% | -7.45% | 12.7% | 62.5%
[Br][Co][Br].[NH-]CC[NH-].[NH-]CC[NH-] | 28.4% | 15.6% | 18.4% | -6.95% | 22.9% | 17.8%
[Se]c1nc(N2CCOCC2)ncc1-c1ccccc1 | -18% | 0.5% | -17.2% | 0.5% | -3.3% | 9%
O=P(Oc1ccccc1)(Oc1ccccc1)C(O)C(Cl)(Cl)Cl (stereo not drawn) | 7.55% | -2.55% | -0.3% | 6.5% | 4% | 5.45%
CCC[CH2][Sn]([Br])([CH2]CCC)[CH2]CCC | 91.2% (active) | 97.8% (active) | 95.8% (active) | 96% (active) | 89.4% (active) | 97.3% (active)
CC1(C)C=C(NC(=O)N2CC2)C(C)(C)N1O | 12.7% | 11.3% | -2% | 9.75% | 34.8% | 1.45%
Cc1cc(Cl)ccc1OC(C)C(=O)O (stereo not drawn) | -2.05% | -15.2% | 0% | 15.3% | -12.7% | -7.55%
c1ccc2cc(C3NCCc4[nH]cnc43)ccc2c1 (stereo not drawn) | 4.65% | -7.6% | -6.7% | 2.85% | -7.7% | 29.8%
CCCCCCCCCCCCCCCCCCC[As](=O)(O)CCCCCCCCCCCCCCCCCCC | 46.2% | 19.2% | 23.4% | -2.2% | 13.4% | 30.4%
CC12CC3CC(C1)CC(N=[N+]=[N-])(C3)C2 | -16.4% | -1.3% | -2.65% | 1.3% | -0.95% | -2.6%
CCN(CC)CCN1C(=O)NC(=O)C(CC)(c2ccccc2)C1=O (stereo not drawn) | 4.1% | 9.4% | -6% | 2.9% | 8.05% | 4.9%
CNC(=O)Oc1cccc(NC(=O)OC(C)(C)C)c1 | 3.5% | 14.8% | 27.1% | 1.45% | 29.1% | 15.1%
C(#CCN1CCCCCC1)CN1CCCCCC1 | 0.55% | -9.8% | 0.05% | -8.85% | -14.1% | -2.7%
C1CN1Sc1nc(SN2CC2)nc(SN2CC2)n1 | -1.35% | -5.55% | 19.7% | -73% | 11.8% | 27.3%
COc1cc(C(CC(C)=O)c2cc3c(cc2OC(C)=O)OCO3)cc(OC)c1OC (stereo not drawn) | 18.8% | 4.4% | -0.9% | -9.1% | 10.8% | 21.9%

Structure (SMILES) | growth inhibition [1] | growth inhibition [2] | growth inhibition [3] | growth inhibition [4] | growth inhibition [5] | growth inhibition [6]
C=C[CH2][Sn]([CH3])([CH3])[CH2]C=C | 11.1% | 4.35% | 2.75% | -19.4% | -12.6% | 4.75%
COc1ccc2c3c1OC1C(C)(O)C(O)CC4C(C2)N(C)CCC341 (stereo not drawn) | -3.55% | -4.95% | -16.2% | 9.3% | 4.4% | 14.1%
CC1=C[C@H]2[C@@]3(O)[C@H](C)C[C@]4(OC(=O)C(C)C)[C@H]([C@@H]3C=C(CO)C[C@]2(O)C1=O)C4(C)C | 20.1% | 14.3% | 4.8% | 3.9% | 20.8% | 10.8%
CCC(=O)c1ccc(C)cc1 | -11.5% | 1.2% | -10.4% | -16.7% | 4.2% | -3.45%
CN(C)C(=S)Oc1c(Cl)cc(S(=O)(=O)F)cc1Cl | 35.4% | 12.9% | 15.2% | 19.6% | -6.5% | 21.4%
Cc1[nH]c2cc([N+](=O)[O-])ccc2c1[N+](=O)[O-] | 44.6% and 36.9% | 32.2% and 25.4% | 26% and 38.3% | 24.9% and 9.1% | -4.65% and -4.55% | 59% and 41.8%
CN(C)NP(c1ccccc1)c1ccccc1 | -2.55% | -3.8% | -5.95% | -6.1% | -18.2% | 1.1%
CN(C)c1c2c(=O)n(C)c(=O)n(C)c2nc2cccc[n+]12 | 21.9% | 22.9% | -5.2% | 2.9% | 5.95% | 11.6%
O=C1CCC(=O)N1[N+](=O)[O-] | -17.2% | -10.2% | -18.8% | 2.95% | -2.45% | -16%
C[CH2][Sn]([CH2]C)([O]C(=O)c1ccccc1F)[O]C(=O)c1ccccc1F | -8.75% | 27.6% | 4.1% | 22.6% | 22.8% | 28.1%
COC(=O)CNP(=O)(NCC(=O)OC)N(CCCl)CCCl | -8.2% | -14.8% | -18.6% | 5.2% | -1.65% | 5.7%
CC(=O)c1ccc(N2CCNCC2)cc1 | -27.6% | -49.8% | -3.95% | 16.6% | -14.2% | -22.1%
O=C(O)CCC(=O)O.[Ni] | -29.1% | -17.1% | -27% | -36.5% | -31.2% | -18.3%
CN(C)C(=O)Sc1ccc(S(=O)(=O)F)c(Cl)c1Cl | 26.4% | 13.3% | 31.1% | 21.9% | 3.25% | 24.6%
CCCN(CCC)CC(O)c1ccc2c3c(cccc13)CC2 (stereo not drawn) | 21.9% | -5.9% | 19.2% | -10.1% | -4.6% | 16.4%
OCC[N+]12CN3CN(CN(C3)C1)C2 | 21.9% | 6.3% | 20.1% | 16.9% | 4.55% | 15.7%
BrCCCCCCBr | -5.65% | 5.8% | 3.25% | -29.3% | 5.6% | 5.4%
COP(=O)(NC(=O)OC(C)C)OC | -37.1% | -21.2% | -9.8% | 5.2% | -15.4% | -7.95%
O=S(=O)(O)O.[W] | 27.2% | -7.55% | 14.3% | -5.65% | 18% | -8.95%
CC(=O)Oc1ccc(C=C(C#N)C#N)cc1 | 40.6% | 6.6% | 12.4% | -7.1% | 2.05% | 14.9%
CN(C)c1ccc(N=[N+]=[N-])cc1 | 3.05% | 11% | 10.3% | -74.8% | -6.45% | 8.15%
